Results: PubChem BioAssay AID743398 (Broad Institute, 2014)
Hit rate of the full screen: of about 300,000 compounds, about 3,600 (1.2%) were called active. Cut-off read from the data, not from the text of the source: active = activation above about 30% (passing the limit was not always enough); inconclusive = no clear call, values can overlap the other calls. What follows is part of a selection rich in actives, with near analogues and random picks from the rest.

Experiment: activation of beta-catenin signaling reporter – cell-based, plate reader, single point, primary screen (AID 743398);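 note: 0% = neutral control wells and 100% = positive control wells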
Details: Wnt/beta-catenin reporter cell assay, activator, at 9.35 µM, hits give high values

activation, active:
Cc1cc(OCc2cc(C(=O)NCc3cc(C(C)C)no3)no2)cc(C)c1Cl 40.5%
O=C(/C=C/c1ccc([N+](=O)[O-])o1)NNC(=O)c1ccc(F)cc1 37.2%
COc1ccc(-c2cc3ncccc3cn2)cc1 50.1%
Cc1ccc(S(=O)(=O)N2CCN(C(=O)Cn3c(=O)cnc4ccccc43)CC2)c(C)c1 68.6%
O=C(/C=C/c1ccc(N2CCOCC2)cc1)c1ccccc1 38.7%
Cc1cc(NC(=O)CSc2nc3c(cc2C#N)CCCCC3)no1 35.1%
Cc1ccc(C(=O)Nc2ccn(C)n2)cc1 55.8%
COc1ccc(C2Nc3ccccc3C(=O)N2c2ccc(Cl)cc2)cc1Cn1cc([N+](=O)[O-])cn1 (stereo unspecified) 63.8%
O=C(NC(=O)c1ccccc1)Nc1ccccc1O 40.2%
O=C(NCC(=O)N(Cc1cccs1)C(C(=O)NC1CCCCC1)c1ccco1)c1cccs1 (stereo unspecified) 67.7%
Cc1sc2ncnc(N3CCC(C(=O)Nc4nc5ccc(Cl)cc5s4)CC3)c2c1C 38.3%
O=S(=O)([N-]c1nc2ccccc2nc1-[n+]1ccc(Cc2ccccc2)cc1)c1ccc(Br)s1 88.3%
Clc1cccc(Cl)c1Cn1nnc(-c2cccs2)n1 32.4%
Cc1cnc(NC(=O)c2ccccn2)s1 41.6%
COC(=O)c1sccc1NN1C(=O)c2ccccc2C1=O 40.2%
FC(F)(F)c1ccnc(Oc2ccc(C3=NCCS3)cc2)c1 50.4%
CS(=O)(=O)N1CCc2nc(-c3ccccc3)sc2C1 35.7%
Cc1ccc(OC(=O)c2c(C)nn(-c3ccccc3)c2C)cc1 57.6%
O=C(CNC(=O)c1ccccc1F)c1ccc(Br)cc1 39%

activation, inactive:
CC(=O)Nc1ccc(Nc2c3ccccc3nc3ccccc23)cc1 -1.24%
CCCNC(=O)C1(C)CCN(Cc2csc(-c3ccc(Cl)cc3)n2)C1 (stereo unspecified) -1.95%
CCCn1c(N)c(C(=O)CSc2nnc(Cc3cccs3)n2C2CC2)c(=O)[nH]c1=O 0.611%
c1ccc(C(=NNc2nc3ccccc3s2)c2ccccn2)cc1 5.23%
CCc1ccccc1NC(=O)CSc1nnc(CCNC(=O)OC(C)(C)C)o1 -2.11%
CCNC(=O)C1(C)CCCN(Cc2noc(-c3ccccc3OC)n2)C1 (stereo unspecified) -3.24%
COc1cccc(-c2cc(CNC(=O)[C@@H](Cc3ccccc3)NC(=O)[C@H]3O[C@@H](n4cnc(C(N)=O)n4)[C@H](O)[C@@H]3O)no2)c1 -3.63%
Clc1ccc(Nc2nc(-c3cccs3)cs2)nc1 25.2%
CCCCCc1c(Cc2ccccc2)ncn1CCc1ccccc1OC -9.51%
O=C(NC(=O)N1CCOCC1)c1ccccc1 -2.28%
Nc1ncnc2c1ncn2[C@@H]1O[C@H](C(=O)N[C@@H](CCc2ccccc2)C(=O)NCC(=O)N2CCOCC2)[C@@H](O)[C@H]1O -8.65%
O=C(Cc1nn[nH]n1)NCCC1=CCCCC1 1.57%
CC(C)(C)C(c1nc2ccccc2[nH]1)n1c(Cc2csc3ccccc23)nc2ccccc21 (stereo unspecified) 15.7%
CC(C)(C)Cc1c(C2CCCCC2)nc2ccc(Br)cn12 -1.26%
CC(=O)c1cnc(-c2ccccc2)s1 2.94%
CC1(C(=O)Nc2cccc3c2CCCC3)CCN1C(=O)C1(c2ccccc2)CC1 (stereo unspecified) -1.58%
CC(NC(=O)CSc1nc2c(cc1C#N)CN(C)CC2)c1ccccc1 (stereo unspecified) -0.152%
COc1ccc(NC(=O)C(c2ccncc2)n2c(=O)c(-c3cc4ccccc4[nH]3)nc3ccccc32)cc1 (stereo unspecified) 16.9%
Nc1ncnc2c1ncn2[C@@H]1O[C@H](C(=O)N[C@@H](CCc2ccccc2)C(=O)N2CCCN(Cc3cccs3)CC2)[C@@H](O)[C@H]1O 2.88%
CCN(CC)C(=O)c1sc2nc(-c3ccccc3)ccc2c1N 10.1%
CN(C)c1ccc(C2Nc3ccccc3C(=O)N2NS(=O)(=O)c2ccccc2)cc1 (stereo unspecified) -0.625%
CN1C(=O)C(Br)(Br)CC1c1cccnc1 (stereo unspecified) 0.101%
O=C(NCCCN1CCOCC1)c1cc(-c2ccccc2F)no1 3.67%
O=C(NCCCNC(=O)c1ccccc1Cl)c1cnccn1 -1.92%
Nc1ccc(-c2nnc(-c3ccccc3)o2)cc1 2.79%
CCCN1C(=O)c2[nH]nc(-c3ccccc3)c2C1c1ccccc1 (stereo unspecified) 0.123%
NC(=O)c1c(NC(=O)c2ccccc2)sc2c1CCCC2 1.12%
CN(Cc1ccccc1)C(=O)CSc1nc2ccccc2[nH]1 12.8%
O=C(Nc1ccccc1N1CCN(C(=O)c2ccccc2)CC1)c1ccc2c(c1)OCO2 1.55%
CC1(C)OC(=O)C2=C(CC(CCc3ccccc3)OC2c2ccc(Cl)cc2)O1 (stereo unspecified) -2.32%
Cc1cccc(C)c1Cn1c(C)c(C(=O)NCc2cccc(Cl)c2)sc1=O -7.17%
Cn1cccc1C(=O)NNC(=O)COc1ccc(Br)cc1 3.43%
CC1(C(=O)Nc2cccc3cccnc23)CCN1C(=O)CCC1CCCC1 (stereo unspecified) -4.88%
COc1ccc(NC(=O)C2Cc3c(-c4cccc(NC(C)=O)c4)ccnc3O2)cc1OC (stereo unspecified) -0.676%
COc1cccc(/C=C/c2ccc3ccccc3n2)c1OC(C)=O -2.71%
O=C1N/C(=N\N=C\c2ccco2)SC1Cc1ccc(F)cc1 (stereo unspecified) 1.16%
O=C(C(=O)N1CCC(c2ccccc2)CC1)c1ccccc1 -2.25%
CC(NC(=O)COC(=O)c1cc(=O)[nH]c2ccccc12)c1ccccc1 (stereo unspecified) -11.1%
C[C@H](O)[C@@H]1CN2CCc3ccc(-c4ccc5c(c4)OCO5)cc3[C@@H]2C[C@@H]1N(C)C(=O)C1CCCCC1 23.5%
CCOc1cccc2cc(C(=O)OCC(=O)Nc3c(C)cccc3CC)c(=O)oc12 8.56%
O=S(=O)(Nc1ccc2nc(N3CCOCC3)sc2c1)c1ccccc1 29.3%
COc1ccc(CC(=O)Nc2nc(-c3ccc(F)c(F)c3)cs2)cc1OC -5.88%
COC(=O)[C@]12C[C@H](CC(=O)N3CCN(C(=O)C4CC4)CC3)C(=O)N(Cc3ccc4c(c3)OCO4)C1=C[C@H](C(C)(C)C)O[C@@H]2C -4.23%
CCc1c(C)nc2cc(C)[nH]n2c1=O -2.02%
COc1ccc(C2=NN(C(C)=O)C(c3ccccc3)C2)cc1 (stereo unspecified) 3.24%
COc1ccc(C(O)c2nc(-c3ccc(OC)nc3)cs2)cc1 (stereo unspecified) -2.19%
CC(C)Oc1ccc(CN2CCC2(C)C(=O)NCc2ccc(C(F)(F)F)cc2)cc1 (stereo unspecified) -2.84%
COc1ccc(-c2cn3cccnc3n2)cc1 26.2%
CSCCC(C(=O)NC(C)(C)C)n1c(-c2ccccc2)nc2ccccc21 (stereo unspecified) 2.95%
CCOc1ccc(Cl)cc1-c1cc(C(=O)NCc2cccs2)[nH]n1 -2.6%
CC(C)C[C@H](NC(=O)CC1CCCC1)C(=O)N1CCC[C@H]1C(=O)NCc1ccccc1 3.46%
O=C(c1cc(-c2ccc(O)cc2)on1)N1CCOCC1 19.9%
O=C(CC(CC(=O)c1ccccc1)c1ccco1)c1ccccc1 0.593%
Cc1ccc(NC(=O)N2c3ccccc3SC2c2ccco2)c(C)c1 (stereo unspecified) 4.58%
Cc1[nH]nc2c1C(c1ccc(Br)cc1)NC2=O (stereo unspecified) 1.31%
COc1cc(N=Cc2c(O)c3ccccc3oc2=O)c(OC)cc1Cl -0.517%
CN(C)c1ccc(CSc2ccccc2)cc1 2.13%
CCCOc1ccc(F)cc1-c1cc(C(=O)Nc2ccc(F)cc2)[nH]n1 -2.71%
COc1ccc(OC)c(CN2C(=O)CCC2(C)c2nnnn2Cc2ccccc2)c1 (stereo unspecified) -0.624%
COc1ccc(OCCC(=O)c2ccc(OC)cc2)cc1 -1.86%
COC(=O)C1=C(C)N(Cc2cccc(C(F)(F)F)c2)C(=NCc2ccccc2)NC1c1ccccc1C(F)(F)F (stereo unspecified) -15.6%
O=C(Nc1ccc(Cl)cc1)C1Cc2c(-c3ccc4c(c3)OCO4)ccnc2O1 (stereo unspecified) -2.4%
COC(=O)c1ccc2nc(-c3ccc(Cl)cc3)c(Cc3cccc(F)c3)n2c1 11.3%
CN(C)C(=O)c1cccc(-c2cnc3sc(NCc4ccc5c(c4)OCO5)nn23)c1 -6.39%
O=C(N/N=C/c1ccc([N+](=O)[O-])o1)c1cn(-c2ccccc2)nc1-c1ccc(F)cc1 -0.879%
C[C@@H]1ON(C)[C@H]2C[C@H]3c4cc(N5CCOCC5)ccc4CCN3C[C@@H]12 -0.66%
COc1cc(C(O)c2nc3ccccc3n2C)cc(OC)c1OC (stereo unspecified) -0.72%
O=C(C(=O)N1CCC(CNC(=O)c2cccnc2Cl)CC1)c1cccs1 2.94%
Cc1ccc(OCC(=O)Nn2cnc3ccccc32)cc1 -2.76%
Cc1ccc(C(=O)N/C(=C/c2cccs2)C(=O)NCC2CCCO2)cc1 (stereo unspecified) -12.8%
CC(=O)Oc1ccc(Cn2c(C)c(C(=O)NCc3ccc(C#N)cc3)sc2=O)cc1 -1.94%
C=CCc1cccc2cc(C(=O)NC3CCCC3)c(=O)oc12 -0.536%
